This is a sample that favours compounds with a hit; in the whole collection about 19% have one here.
DT40 TDP1 CPT – qHTS for Inhibitors of human tyrosyl-DNA phosphodiesterase 1 (TDP1): qHTS in cells in presence of CPT | hit rate 12% among 420,000 | Potency, µM (top dose mostly 46.2 µM), most hits filed as inhibitors | chicken DT40 Tdp1-/-;hTDP1 cells + 20 nM CPT, ATP luminescence, 48 h; also: nearly all actives have a fitted effect of over 55% in size
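Chicken DT40 Tdp1-/- cells complemented with human TDP1, 400 cells/well, exposed to compounds plus 20 nM camptothecin for at least 48 h at 37 C; viability read as ATP content by CellTiter-Glo luminescence.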
HT1080 IDH1KD tx – qHTS for induction of synthetic lethality in tumor cells producing 2HG: qHTS for the HT-1080-IDH1KD cell line. HT-1080 IDH1 knockdown viability, ATP luminescence, 48 h. Potency, µM (series often up to 46.1 µM), usual class: cytotoxic. hit rate 2% among 360,000. AID 686971, 2013
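IDH1KD HT-1080 cells, 750/well, RPMI + 5% FBS; compound pinned after 2 h settling; 48 h, 37 °C; CellTiter-Glo luminescence; % activity normalised to DMSO and no-cell wells; curves fitted, classed by r2 and efficacy.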
TDP1 cell noCPT – qHTS for Inhibitors of human tyrosyl-DNA phosphodiesterase 1 (TDP1): qHTS in cells in absence of CPT | DT40 Tdp1-/- hTDP1 cells, no CPT, ATP luminescence, 48 h | Potency, µM (highest dose often 46.2 µM), actives largely listed as inhibitors | hit rate 15% among 420,000 | AID 686978, 2013; also: nearly all actives have a fitted effect of over 55% in size
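Stably hTDP1-transfected Tdp1-null chicken DT40 cells were treated with library compounds minus camptothecin and grown for at least 48 hr at 37 °C, after which cellular ATP was quantified by luminescence.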
uPA generation – qHTS for Inhibitors of Cell Surface uPA Generation | hit rate 0.31% among 330,000 | Potency, µM (doses to about 38.3 µM), most hits filed as inhibitors | cell surface uPA generation assay, qHTS; active = well fitted inhibition curve with a large enough effect; inconclusive = small, poorly fitted or top-dose-only effect; inactive = no such curve, though single readings can be large or run the other way; tested in mouse RAW 264.7 cells; also: nearly all actives have a fitted effect of over 55% in size
IL-1B inflam inh – qHTS for Inhibitors of Inflammasome Signaling: IL-1-beta AlphaLISA Primary Screen; hit rate 4.7% among 360,000; AID 743279, 2014; activity change, % at 57.5 µM; THP-1 LPS/ATP IL-1B secretion, AlphaLISA, 16 h; active compounds read low; in the data active = activity change below about -50%; inconclusive = mostly about -30% to -49%
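Secreted IL-1B measured by AlphaLISA bead assay after 16 h compound exposure of THP-1 cells; compounds (final up to 57.5 uM) added 1 h before LPS (250 ng/mL) and ATP (1.25 mM) stimulation; lower signal means less secretion.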
HT1080-NT tox – qHTS for induction of synthetic lethality in tumor cells producing 2HG: qHTS for the HT-1080-NT fibrosarcoma cell line; Potency, µM (doses to about 46.1 µM), most hits filed as cytotoxic; hit rate 1.6% among 360,000; HT-1080-NT fibrosarcoma viability, CellTiter-Glo ATP luminescence, 48 h;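 also: NT is the 2HG producing partner of a matched IDH1 knockdown line; nearly all actives have a fitted effect of over 55% in size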
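Fibrosarcoma NT cells, 750 per well in 5% FBS RPMI, were exposed to compound for 48 hours. Viability: CellTiter-Glo luminescence.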
Large screens that a line does not name were inactive. Unless noted, calls follow the shape of the dose curve; as a rule, active = well fitted curve in the direction sought with a large enough effect; inconclusive = small, poorly fitted or top-dose-only effect, or another doubt; inactive = no such curve, though single readings can be large; an effect the other way counts as inactive or inconclusive.

CCCCCCOc1ccc(-c2nc3ccc(Br)cc3c(=O)o2)cc1	none (no result: HT1080 IDH1KD tx, uPA generation, IL-1B inflam inh, HT1080-NT tox)
CN(c1ccccc1)C1CCCCC1NS(=O)(=O)c1ccc(Cl)cc1 (configuration not stated)	DT40 TDP1 CPT inconclusive, HT1080 IDH1KD tx inconclusive, TDP1 cell noCPT 23µM, uPA generation inconclusive
NC(=O)CC(NC(=O)c1ccccc1)c1ccc(NCc2ccccc2)c([N+](=O)[O-])c1 (configuration not stated)	DT40 TDP1 CPT 20.6µM, TDP1 cell noCPT 23.1µM
Cc1cc2nc(C3CCCCC3)c(CC(C)(C)C)n2c(C)c1Br	DT40 TDP1 CPT inconclusive, TDP1 cell noCPT inconclusive (no result: uPA generation)
O=C(CCCC(=O)OCC(F)(F)C(F)F)Nc1ccccc1F	none
Cc1ccc(NC(=O)N2CCC(CN3CCC(C)CC3)CC2)cc1F	none (no result: HT1080 IDH1KD tx, uPA generation, IL-1B inflam inh, HT1080-NT tox)
CCOC(=O)C1=CC[C@@H](c2ccc(F)cc2)N(S(=O)(=O)c2ccc(C)cc2)[C@H]1c1ccccc1	DT40 TDP1 CPT 16µM, TDP1 cell noCPT 23µM (no result: uPA generation)
Cc1ccc(NC(=O)C(c2ccccc2)N2CCN(C(=O)c3ccco3)CC2)cc1Cl (configuration not stated)	none
Cc1nnc(NC(=O)c2ccc(Br)o2)s1	none
CCOC(=O)C1CCN(C(=O)CC(C)c2ccccc2)CC1 (configuration not stated)	DT40 TDP1 CPT 18µM, TDP1 cell noCPT inconclusive
CCCn1nc(C(=O)Nc2ccc(-n3cnnn3)cc2)c2ccccc2c1=O	DT40 TDP1 CPT inconclusive, TDP1 cell noCPT 12µM
Nc1ncnc2c1ncn2C1OCC(O)C1O (configuration not stated)	DT40 TDP1 CPT 18.4µM, TDP1 cell noCPT 13µM (no result: uPA generation)
Cn1c(NCc2ccc(Cl)cc2)nc2ccccc21	DT40 TDP1 CPT inconclusive, HT1080 IDH1KD tx inconclusive, TDP1 cell noCPT 15µM, IL-1B inflam inh inconclusive, HT1080-NT tox inconclusive
Cc1ccccc1/C=c1\s/c(=C\C(=O)C(C)(C)C)[nH]c1=O	DT40 TDP1 CPT 13µM, HT1080 IDH1KD tx inconclusive, TDP1 cell noCPT 10µM, HT1080-NT tox inconclusive
Cc1cnc(SCc2ccc(Cl)cc2Cl)[nH]c1=O	DT40 TDP1 CPT inconclusive, TDP1 cell noCPT 21µM
COc1cccc(NC(=O)Cn2c(=O)n(Cc3ccco3)c(=O)c3cc(OC)c(OC)cc32)c1	none (no result: HT1080 IDH1KD tx, uPA generation, IL-1B inflam inh, HT1080-NT tox)
CCCCCOc1ccc(/C(C)=N/NC2=NCCN2)cc1	DT40 TDP1 CPT inconclusive, TDP1 cell noCPT inconclusive, uPA generation inconclusive, IL-1B inflam inh -66
CCOc1ccccc1C1CC(c2ccc(F)cc2)Nc2nc(N)nn21 (configuration not stated)	DT40 TDP1 CPT 1.2µM, TDP1 cell noCPT inconclusive
CCNC(=S)NNC(=O)c1cc(-c2ccccc2C)nc2ccccc12	HT1080 IDH1KD tx inconclusive, HT1080-NT tox inconclusive (no result: uPA generation)
CN1CCc2c(sc(NC(=O)c3ccc([N+](=O)[O-])o3)c2C(N)=O)C1	DT40 TDP1 CPT 1.64µM, HT1080 IDH1KD tx 0.581µM, TDP1 cell noCPT 3.66µM, IL-1B inflam inh -98.1, HT1080-NT tox 6.51µM
COc1ccc(C(=O)C2CCCN(C(=O)c3cccnc3SC)C2)c(C)c1 (configuration not stated)	DT40 TDP1 CPT inconclusive, TDP1 cell noCPT inconclusive, IL-1B inflam inh -70
N#Cc1ccsc1NC(=O)c1cnccn1	none
OC(Cc1ccncc1)(c1ccccc1)c1ccccc1	DT40 TDP1 CPT inconclusive, TDP1 cell noCPT inconclusive
Cc1occc1C(=O)NCCCc1ccccc1	DT40 TDP1 CPT inconclusive
Cc1nc2sc(C(c3ccco3)N3CCN(C(c4ccccc4)c4ccccc4)CC3)c(O)n2n1 (configuration not stated)	DT40 TDP1 CPT inconclusive, TDP1 cell noCPT 18µM, uPA generation inconclusive
CCOC(CNc1ncnc2sc(-c3ccccc3)cc12)OCC	DT40 TDP1 CPT inconclusive
Cc1ccc(N2CCN(C(=O)C(=O)c3cccc(Br)c3)CC2)cc1	DT40 TDP1 CPT inconclusive, TDP1 cell noCPT inconclusive (no result: uPA generation)
CC1(c2ccc(OC(F)F)cc2)NC(=O)N(CC(=O)N2CCN(C(=O)c3ccco3)CC2)C1=O (configuration not stated)	none

From PubChem
